The list is not random: actives were taken first. Their share in the collection is about 2.6%.
Cruzain Triton – blocks cruzain activity in presence of Triton detergent; purified cruzain, Z-FR-AMC fluorescence, 0.01% Triton; Potency, µM, inactives show max response, negative = inhibition, hits mostly inhibitors; 200,000 compounds, 0.43% hits; AID 1478;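 further: plate controls were neutral wells for no effect and buffer without enzyme for full effect; nearly all actives have a fitted effect of over 40% in size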
Target sequence (P25779 123-467 limits assumed): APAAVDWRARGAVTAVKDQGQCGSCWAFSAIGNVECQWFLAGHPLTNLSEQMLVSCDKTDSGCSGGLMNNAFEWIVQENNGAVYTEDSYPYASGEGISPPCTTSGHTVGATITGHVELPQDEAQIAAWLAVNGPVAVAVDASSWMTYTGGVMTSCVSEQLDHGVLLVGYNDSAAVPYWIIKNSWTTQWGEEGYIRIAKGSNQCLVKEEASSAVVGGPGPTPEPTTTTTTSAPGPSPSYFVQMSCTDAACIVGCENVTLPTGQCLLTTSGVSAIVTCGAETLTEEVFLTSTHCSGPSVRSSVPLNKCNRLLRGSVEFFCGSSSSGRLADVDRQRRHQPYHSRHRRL
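Detergent-containing arm of a paired screen for aggregation-based inhibition: 0.01% Triton X-100 present. Cruzain at 1.5 nM cleaved 2 uM Z-FR-AMC at pH 5.5 with 5 mM DTT; AMC fluorescence gain over 60 s measured activity.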
Cruzain inh noDet – blocks cruzain activity in detergent-free assay. AID 1476. P25779. Potency, µM, for the others: max response, negative = inhibition, hits mostly inhibitors. purified cruzain, Z-FR-AMC fluorescence, no detergent. 200,000 compounds, 2.3% hits;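 further: plate controls were enzyme without inhibitor for no effect and buffer without enzyme for full effect; nearly all actives have a fitted effect of over 40% in size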
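Detergent-free condition (0.00005% Triton X-100) in acetate buffer pH 5.5 with DTT. 1.5 nM enzyme and compound were pre-mixed 15 min, then 2 uM Z-FR-AMC substrate added; reaction progress from fluorescence change between first and third reads (60 s).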
* = called active by the depositor. The call rests on the fitted dose curve; in most records, active means well fitted curve in the direction sought with a large enough effect; inconclusive means small, poorly fitted or top-dose-only effect, or another doubt; inactive means no such curve, though single readings can be large; an effect the other way counts as inactive or inconclusive. Potency means the concentration at half of the fitted maximal effect.

For CCOc1ccc(C(=O)c2cn(CC(=O)Nc3ccc(F)cc3)c3cc4c(cc3c2=O)OCCO4)cc1 the results were Cruzain Triton -5% and Cruzain inh noDet inconclusive.
COc1cccc(-n2c(SCC(=O)Nc3sc4c(c3C(N)=O)CCC4)nc3ccccc3c2=O)c1 was read as Cruzain Triton 2% and Cruzain inh noDet 25µM*.
Screening O=C(COc1ccccc1[N+](=O)[O-])N/N=C/c1ccc(O)cc1 returned Cruzain Triton -5% and Cruzain inh noDet -7%.
For O=c1/c(=C\c2ccc(O)cc2)sc2n1C(c1ccccc1)C(c1ccccc1)=NN=2 (stereo not drawn) the results were Cruzain Triton -3% and Cruzain inh noDet 25µM*.
For CC1(c2ccc(Cl)cc2)CC(C)(C)N(C(=O)c2ccccc2)c2ccccc21 (stereo not drawn) the results were Cruzain Triton -3% and Cruzain inh noDet inconclusive.
`COc1cccc(-c2csc(N3CCN(C(=S)Nc4ccc(Cl)cc4)CC3)n2)c1` gave Cruzain Triton 7% and Cruzain inh noDet 25µM*.
Cc1ccc(C)c(N2CCN(C(=O)Cn3cnc4sc(C)c(S(=O)(=O)N5CCN(c6ncccn6)CC5)c4c3=O)CC2)c1 was read as Cruzain Triton -4% and Cruzain inh noDet inconclusive.
Screening O=C(COC(=O)Cc1c(F)cccc1Cl)NCCC1=CCCCC1 returned Cruzain Triton -3% and Cruzain inh noDet 1%.
CCOC(=O)c1sc(NC(=O)/C=C/c2c(F)cccc2Cl)nc1C was read as Cruzain Triton -8% and Cruzain inh noDet 13µM*.
For CCOCCc1nnc(NC(=O)C(=O)c2cc(C)n(-c3ccc(Cl)cc3)c2C)s1 the results were Cruzain Triton -10% and Cruzain inh noDet -20%.
For COc1cccc(NC(=O)Cn2c(=O)n(-c3ccc(Cl)cc3)c(=O)c3oc4ccccc4c32)c1 the results were Cruzain Triton -4% and Cruzain inh noDet -6%.
`CC(C)(C)NC[C@H](O)c1cc(O)cc(O)c1` gave Cruzain Triton -3% and Cruzain inh noDet -4%.
For CCOc1ccccc1CNC(=O)c1cn(-c2ccc(OC)cc2)c(=O)c2ccccc12 the results were Cruzain Triton -8% and Cruzain inh noDet -12%.
Clc1ccc(-c2csc(-c3nc(-c4ccc(Br)s4)cs3)n2)cc1 was read as Cruzain Triton -1% and Cruzain inh noDet -1%.
`COC(=O)c1ccc(C(C(=O)NC2CCCCC2)N(Cc2ccc(F)cc2)C(=O)Cc2cccs2)cc1` (stereo not drawn) gave Cruzain Triton -4% and Cruzain inh noDet 17%.
c1ccc(C2Nc3ccccc3-c3nc4ccccc4n32)cc1 (stereo not drawn) was read as Cruzain Triton -1% and Cruzain inh noDet inconclusive.
For CCOc1ccccc1CNC(=O)c1cnc2sc(N3CCCCCC3)nn2c1=O the results were Cruzain Triton -2% and Cruzain inh noDet inconclusive.
For Cc1ccc(OCC(=O)OCc2cc(=O)n3nc(C4CCCCC4)sc3n2)cc1 the results were Cruzain Triton 2% and Cruzain inh noDet -7%.
O=C(CNC(=O)/C(=C\c1ccc(F)cc1)NC(=O)c1ccccc1)OCc1ccccc1 was read as Cruzain Triton 18µM* and Cruzain inh noDet inconclusive.
For O=C(Nc1nc2ccccc2s1)c1cc2c(s1)-c1ccccc1OC2 the results were Cruzain Triton -1% and Cruzain inh noDet 13µM*.
Screening COc1ccc(/C=C2\SC(=NCc3ccccc3)NC2=O)cc1 returned Cruzain Triton -8% and Cruzain inh noDet 4%.
Screening O=C(N/N=C/c1ccncc1)c1cc2c(ccc3ccccc32)o1 returned Cruzain Triton -6% and Cruzain inh noDet -1%.
`Cc1ccc(-n2nnnc2SCC(=O)NC(=O)Nc2ccc3c(c2)OCCO3)cc1` gave Cruzain Triton -3% and Cruzain inh noDet -12%.
For Cc1cccc(C)c1OCc1nnc(SCC(=O)Nc2ccccc2F)o1 the results were Cruzain Triton -5% and Cruzain inh noDet -9%.
O=C(COc1cc(Cl)c(Cl)cc1Cl)NC(=O)Nc1ccc2c(c1)OCCO2 was read as Cruzain Triton -2% and Cruzain inh noDet 20µM*.
Cc1ccc(-c2csc(NC(=O)C3CCN(S(=O)(=O)c4cccs4)CC3)n2)cc1 was read as Cruzain Triton -4% and Cruzain inh noDet inconclusive.
Screening O=C1N/C(=C/c2cccn2-c2ccc(F)cc2)C(=O)N1Cc1ccccc1F returned Cruzain Triton -11% and Cruzain inh noDet inconclusive.
`O=C(Cc1coc2ccc3ccccc3c12)N1CCc2ccccc21` gave Cruzain Triton 3% and Cruzain inh noDet 13µM*.
CC(C)Oc1ccc(C(=O)Nc2ccc(N3CCCC3)cc2)cc1 was read as Cruzain Triton -28% and Cruzain inh noDet 4µM*.
CN1/C(=C\C(=O)Nc2ccc(Cl)cc2)C(C)(C)c2ccccc21 was read as Cruzain Triton -9% and Cruzain inh noDet -2%.

Source: PubChem BioAssay (National Center for Advancing Translational Sciences (NCATS))
